Sampled rows, rich in hits. Any-hit rate of the full collection: about 7.3%.
ELG1 genotoxic = inducers of genotoxicity in HEK293T ELG1-luciferase cells. HEK293T ELG1-luciferase reporter, luminescence, 16 h. Potency, µM (doses to about 46 µM), for inactives: at the highest dose activity change, positive = activation, actives largely listed as activators. 330,000 compounds, 1.3% hits. AID 504466; also: % of control where 0% means no effect; nearly all actives have a fitted effect of over 60% in size
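DMSO vehicle served as control against compound-treated ELG1-luciferase HEK293T cells; exposure lasted 16 hr at 37 °C and 5% CO2, followed by ONE-Glo luminescence detection after 30 min.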
SMN2 splice up = enhancers of SMN2 splice variant expression. HEK293 SMN2-luciferase splicing reporter, luminescence, 30-36 h. Potency, µM (titrated, usually from 46.1 µM), for inactives: top-dose activity change, positive = activation, usual class: activators. 210,000 compounds, 2.8% hits; also: % of control where 0% means no effect; nearly all actives have a fitted effect of over 55% in size
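HEK293 cells carry an SMN2 minigene-luciferase reporter in which exon 7 inclusion puts luciferase in frame. Cells were seeded at 2000 cells/well, attached for 10-12 hours, then exposed to compounds for 30-36 hours at 37C before ONE-Glo luminescence.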
KinaseGlo FLuc = counter-screen: inhibitors of Kinase-Glo firefly luciferase | Q27757 | Kinase-Glo luciferase, ATP luminescence, 8 min | Potency, µM (doses to about 38.3 µM), for inactives: at the top dose activity change, negative = inhibition, hits mostly inhibitors | 200,000 compounds, 0.28% hits; also: % is scaled to controls: 0 for no effect and ±100 for the full control effect; nearly all actives have a fitted effect of over 60% in size
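Light output from Kinase-Glo luciferase with luciferin and 10 uM ATP in 50 mM imidazole pH 7.2, KCl, MgCl2, Tween 20, BSA; compound pin-delivered, 8-min ambient incubation, then luminescence read.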
NPC1 promoter act = activators of NPC1 promoter | Huh7 NPC1 promoter luciferase reporter, 24 h | Potency, µM (titrated, usually from 9.22 µM), for the others: top-dose activation, most hits filed as activators | 320,000 compounds, 2.4% hits | AID 485313; also: % of control where 0% means no effect; nearly all actives have a fitted effect of over 60% in size
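Stable NPC1-promoter luciferase Huh7 line; cpd (DMSO) 24 h, 37 °C, 5% CO2; Amplite luciferase reagent 10 min RT; luminescence readout. qHTS format.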
Rab9 prom act = Rab9 promoter activation; Huh7 Rab9 promoter-luciferase reporter, luminescence, 24 h; Potency, µM (doses to about 9.22 µM), for the others: at the top dose activation, negative = inhibition, hits mostly activators; 320,000 compounds, 2.8% hits; also: % of control where 0% means no effect; nearly all actives have a fitted effect of over 60% in size
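Luminescence from Amplite-detected luciferase (10 minutes, ambient) reports Rab9 promoter activation. Before that, stable Rab9-luciferase Huh7 cells (1500/well, reduced-serum OP-MEM I plus 10% FBS) were exposed to compound for 24 hours at 37C.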
FLuc modulator = firefly luciferase modulation, counter-screen for miR-21 project. purified FLuc, Km substrates, luminescence inhibition. Potency, µM (highest dose often 57.5 µM), for the others: at the highest dose activity change, negative = inhibition, actives largely listed as inhibitors. 360,000 compounds, 6.9% hits. P08659. AID 588342;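 also: plate controls were vehicle for no effect and reference inhibitor for full effect; nearly all actives have a fitted effect of over 55% in size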
Target sequence (P08659 whole entry, looked up): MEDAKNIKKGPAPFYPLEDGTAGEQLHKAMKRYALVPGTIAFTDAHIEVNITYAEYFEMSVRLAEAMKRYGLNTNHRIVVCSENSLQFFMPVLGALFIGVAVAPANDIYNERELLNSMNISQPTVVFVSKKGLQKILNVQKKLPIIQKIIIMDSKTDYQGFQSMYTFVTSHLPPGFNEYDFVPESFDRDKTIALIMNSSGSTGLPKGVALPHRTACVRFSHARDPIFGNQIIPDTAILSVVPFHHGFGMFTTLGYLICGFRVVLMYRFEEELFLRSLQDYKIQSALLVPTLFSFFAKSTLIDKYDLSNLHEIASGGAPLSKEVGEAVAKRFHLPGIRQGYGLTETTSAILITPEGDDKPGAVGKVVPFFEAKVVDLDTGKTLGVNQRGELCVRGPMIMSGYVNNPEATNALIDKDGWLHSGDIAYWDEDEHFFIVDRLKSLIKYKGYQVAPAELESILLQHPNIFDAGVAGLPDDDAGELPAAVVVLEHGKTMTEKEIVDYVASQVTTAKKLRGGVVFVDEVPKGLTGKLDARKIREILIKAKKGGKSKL
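Purified P. pyralis luciferase (10nM final) with 10uM D-luciferin and 10uM ATP (Km levels) in 50mM Tris acetate pH 7.5, 10mM Mg acetate, 0.01% Tween-20, 0.05% BSA; qHTS 6-point titration, ~60 µM downward; luminescence read.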
Starred values were filed as active, the others as inactive; ? = inconclusive; . = no result given; [ ] = dose if it differs, or a comment. Calls follow the shape of the dose curve; as a rule, active = well fitted curve in the direction sought with a large enough effect; inconclusive = small, poorly fitted or top-dose-only effect, or another doubt; inactive = no such curve, though single readings can be large; an effect the other way counts as inactive or inconclusive. Potency is read from the fitted curve at half-maximal effect.

SMILES	ELG1 genotoxic	SMN2 splice up	KinaseGlo FLuc	NPC1 promoter act	Rab9 prom act	FLuc modulator
Cc1cc2c(NC(=O)Nc3ccc(C(C)(C)C)cc3)cccc2nn1	-5.8%	.	.	-2.4%	-8.4%	12µM*
OC1CCN(c2c3c(nc4cc(-c5cccc(F)c5)nn24)CCCC3)CC1	-0.1%	28.9%	-0.9%	1.3%	7.6%	?
NC(=O)c1ccc(-c2ccccc2F)cc1	7.9%	.	.	1.1%	16.4%	?
Cc1cc(N2CCCN(C)CC2)nc2cc(Cl)ccc12	1.2%	1.1%	-2.8%	-0.1%	-2.7%	-9.0%
Cc1ccc(C(=O)Nc2cc(C)c(OCC(=O)N3CCOCC3)c(C)c2)cc1	?	11.2µM*	-9.8%	?	2.82µM*	0.675µM*
Cc1nc2ccc(-c3nc4cc(N)ccc4o3)cc2[nH]1	?	2.82µM*	-11.6%	0.398µM*	0.398µM*	1.9µM*
Cc1cc(-c2csc(Nc3ccccn3)n2)ccc1F	?	.	.	1.41µM*	1.58µM*	1.69µM*
CCOc1ccc(CCNC(=O)Cn2ncc3c(=O)oc4ccc(C)cc4c32)cc1	.	-14.8%	.	.	.	0.0%
CC1=NN(c2ccccc2)C(=O)/C1=C/c1cccc(C)c1	7.1%	.	.	-3.6%	0.5%	23.9µM*
O=C(Nc1ccccc1Cl)NC1CCCCCCC1	?	.	.	?	?	13.5µM*
Cc1cccn2c(=O)c3cc(C(=O)NCCc4ccc(S(N)(=O)=O)cc4)n(C)c3nc12	.	.	.	.	.	-7.5%
COc1ccc(C(=O)Nc2cc3c4c(c2)CC(=O)N4CCC3)c(OC)c1	?	.	.	?	?	15.1µM*
Cc1oc2cc3c(C(=O)N4CCCCC4)c(C)oc3cc2c1C(=O)N1CCCCC1	?	-36.2%	-4.2%	18.1%	?	10.7µM*
C/C(=N\Nc1ccc(C(=O)O)cc1)c1ccc(-n2ccnc2)cc1	?	20µM*	4.8%	2.51µM*	3.98µM*	12µM*
CN(C)c1ccc(N=Nc2ccccc2Br)cc1	?	.	.	3.55µM*	6.31µM*	0.19µM*
O=C(Nc1ccc2nn(-c3ccc(F)cc3)nc2c1)c1cccc2c(Cl)cccc12	.	10.9%	.	.	.	-3.4%
O=C(O)c1cccc(CSc2ncccn2)c1	8.5%	.	-1.0%	3.7%	1.0%	-14.9%
Cc1ccc(-c2cc(C(=O)N3CCOCC3)c3ccccc3n2)cc1	25.1%	13.4%	-6.7%	7.3%	17.9%	10.7µM*
O=C(CSC(=S)N1CCSCC1)c1ccccc1	?	12.6µM*	-7.2%	1.26µM*	1.26µM*	4.26µM*
Cc1ccc(-c2cn3nc(C)c(C)nc3n2)cc1	?	0.501µM*	?	?	0.178µM*	0.675µM*
O=C(Nc1ccon1)c1ccc(OC2CCCC2)cc1	?	17.8µM*	-7.8%	2.51µM*	2µM*	3.01µM*
Cc1ccsc1/C=N/NC(=O)c1ccc2c(c1)OCCO2	1.64µM*	.	.	0.631µM*	0.355µM*	0.953µM*
Cc1cc(C)c(S(=O)(=O)Nc2cccc(-c3cn4ccccc4n3)c2)c(C)c1	.	.	.	.	.	9.53µM*
CCCc1ccc(-c2ccc(/C=C/C(=O)O)cc2)nc1	8.0%	-70.1%	0.3%	-24.6%	-28.4%	0.536µM*
Cc1ccccc1OCC(=O)OCC(=O)c1ccc(OCc2ccccc2)cc1	?	14.1µM*	5.5%	?	?	-12.0%
SMILES	ELG1 genotoxic	SMN2 splice up	KinaseGlo FLuc	NPC1 promoter act	Rab9 prom act	FLuc modulator
COCc1nnc(NC(=O)c2cc(OC)c(OC)c(OC)c2)s1	.	8.6%	.	.	.	0.3%
CN(C)c1nc2c(c(=O)[nH]c(=O)n2C)n1Cc1ccc(F)cc1	?	12.2%	1.5%	0.9%	-8.5%	-0.1%
O=C(C[n+]1ccc(C(=O)N/N=C/c2ccc(Cl)cc2Cl)cc1)c1ccccc1	-1.7%	5.9%	-4.6%	-4.7%	2.6%	2.1%
CS(=O)(=O)N(CC(=O)O)Cc1ccccc1	.	-2.9%[9.22 µM]	2.8%[7.66 µM]	.	.	.
CCCSC1=N/C(=C\c2ccc([N+](=O)[O-])o2)C(=O)S1	0.1%	-0.8%	-6.5%	-0.1%	-2.2%	?
N/C(=N\c1nc2ccccc2o1)NC(=O)c1ccccc1	8.2µM*	13.2%	2.4%	3.98µM*	?	?
COc1ccc(C(=O)Nc2nc3cc4c(cc3s2)OCCO4)c(OC)c1	?	.	.	-3.1%	-3.1%	0.953µM*
CCc1ccccc1N1C(=O)N(Cc2cc(=O)n3ccccc3n2)c2ccccc2S1(=O)=O	.	.	.	.	.	0.9%
CCOC(=O)c1sc2ccccc2c1S(=O)(=O)NCc1ccc(F)cc1	.	.	.	.	.	-13.7%
